# High-throughput results (PubChem)
# The list is not random: actives were taken first. Their share in the collection is about 4.9%.
# Calb FLC = C. albicans growth modulation with fluconazole. C. albicans CaCi-2 (fluconazole-resistant clinical isolate) + fluconazole, Alamar Blue growth, 48 h. growth inhibition, % (no concentration beside the values). 300,000 tested, 0.57% active;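 active means growth inhibition above about 58% in most replicates, limit read from the data, passing the limit was not always enough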;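 further: all wells also contain fluconazole at 8 µg/ml as a sub-toxic cotreatment; 0% = median of DMSO wells and 100% = median of geldanamycin control wells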
# PP5 primary = inhibitors of human protein phosphatase 5 (PP5); inhibition, % at 6.7 µM; 320,000 tested, 0.18% active; purified PP5c, OMFP substrate fluorescence; P53041;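 active means inhibition above the campaign's mean inhibition across all tested compounds plus 3 SD, cut at about 9.5% in these data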;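 further: 0% = DMSO only and 100% = 100 µM cantharidin control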
# Beta apoptosis = blocks beta cell apoptosis | INS-1E cytokine-induced death, ATP luminescence, 48 h; percent of positive-control rescue, neutral wells zero | protection from apoptosis, % (concentration not given with the values) | 300,000 tested, 0.8% active;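 active means Every replicate reaches about 75%, or at least half do and their mean reaches it too, limit read from the data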;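 further: 0% = cytokine-treated negative control wells and 100% = positive control rescue; higher means more ATP so stronger rescue from cytokine killing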
# PP1 counter = counter-screen for PP5 inhibitors: inhibitors of human PP1-alpha; P62136; purified PP1alpha, OMFP fluorescence; inhibition, % at 6.7 µM; 320,000 tested, 0.9% active;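 active means inhibition above the mean inhibition of all tested compounds plus 3 SD, computed separately for each screening campaign, cut at about 15% in these data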
# Mdm2-MdmX inh = human Mdm2/MdmX binding inhibition; SaOS-2 split-luciferase Mdm2/MdmX complementation, luminescence; inhibition, % at 8 µM; 330,000 tested, 3% active;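 active means inhibition of at least 50% at 8 µM in the primary screen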
# Target sequence (O15151 whole entry, looked up): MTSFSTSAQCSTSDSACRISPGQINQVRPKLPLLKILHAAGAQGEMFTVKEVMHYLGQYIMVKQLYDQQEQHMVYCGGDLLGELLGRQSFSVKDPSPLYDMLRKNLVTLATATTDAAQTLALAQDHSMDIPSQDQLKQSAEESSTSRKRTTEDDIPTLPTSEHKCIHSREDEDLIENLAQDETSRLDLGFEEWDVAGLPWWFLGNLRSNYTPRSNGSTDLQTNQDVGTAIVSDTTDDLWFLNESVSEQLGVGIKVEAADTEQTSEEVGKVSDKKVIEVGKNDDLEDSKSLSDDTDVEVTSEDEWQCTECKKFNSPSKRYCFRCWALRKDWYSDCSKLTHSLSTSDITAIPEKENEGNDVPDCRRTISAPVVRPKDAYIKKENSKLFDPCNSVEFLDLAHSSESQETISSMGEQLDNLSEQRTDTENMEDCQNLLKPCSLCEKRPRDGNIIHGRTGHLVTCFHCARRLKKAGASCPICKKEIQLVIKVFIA
# Target sequence (Q00987 whole entry, looked up): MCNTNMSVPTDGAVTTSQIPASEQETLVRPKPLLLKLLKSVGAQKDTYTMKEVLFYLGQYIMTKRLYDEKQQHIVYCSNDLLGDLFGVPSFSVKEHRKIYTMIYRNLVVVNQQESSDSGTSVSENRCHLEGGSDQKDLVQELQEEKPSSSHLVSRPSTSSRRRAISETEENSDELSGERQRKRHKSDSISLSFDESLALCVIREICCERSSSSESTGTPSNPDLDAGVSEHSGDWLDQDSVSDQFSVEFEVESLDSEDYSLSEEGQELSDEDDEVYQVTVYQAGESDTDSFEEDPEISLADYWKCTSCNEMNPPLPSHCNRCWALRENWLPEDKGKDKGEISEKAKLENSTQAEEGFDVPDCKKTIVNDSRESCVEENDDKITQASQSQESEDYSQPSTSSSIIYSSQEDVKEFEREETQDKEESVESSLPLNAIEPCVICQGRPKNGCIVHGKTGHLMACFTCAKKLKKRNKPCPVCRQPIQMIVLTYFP
# CSC inhib = blocks cancer stem cells; cancer stem cell-like cells viability, luminescence; inhibition, % at 7.5 µM; 300,000 tested, 1.1% active; AID 2717; in the data active means inhibition above about 75%; tested in HMLE shEcad cells
# Mdm2-MdmX conf = confirmation of human Mdm2/MdmX interaction inhibitors; shares compounds with Mdm2-MdmX inh; Mdm2-MdmX binding, luminescent assay; inhibition, % at 8 µM; 10,000 tested, 55% active; AID 489028; in the data active means inhibition above about 40%
# FLuc counter = inhibits full-length luciferase, flagging false Mdm2/MdmX hits. SaOS-2 full-length luciferase counterscreen, luminescence. shares compounds with Mdm2-MdmX inh. inhibition, % at 8 µM. 6,200 tested, 77% active;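 active means mean inhibition at 8 µM reaching about 37%, which flags the compound as non-specific, limit read from the data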;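 further: p53-null SaOS-2 cells with luciferase driven by a doxycycline-inducible promoter; compound on cells about two nights before reading with doxycycline added after day one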
# * hit, by the source's call; ? = inconclusive; · = no result given; + = active, no number.
SMILES,Calb FLC,PP5 primary,Beta apoptosis,PP1 counter,Mdm2-MdmX inh,CSC inhib,Mdm2-MdmX conf,FLuc counter
Cc1ccc(NC(=O)c2cc(C)nc3ccccc23)cc1,-4,1,0,1,10,0,·,·
COc1ccc(Cl)cc1NC(=O)Nc1cccc([N+](=O)[O-])c1C,-6,0,15,-1,53*,-3,29,·
CC(C)C[C@@H](CO)N(Cc1ccccc1)S(=O)(=O)N(Cc1ccccc1)[C@@H](CO)CC(C)C,·,5,12,8,83*,126*,-20,·
CCCCCn1c(N2CCN(c3cccc(Cl)c3)CC2)nc2c1c(=O)[nH]c(=O)n2C,4,-1,18,-2,40,5,·,·
O=C1c2ccc3c4c(ccc(c24)C(=O)N1c1ccc(O)cc1)C(=O)N(c1ccc(O)cc1)C3=O,-5,1,68,1,63*,-11,17,·
N=C1SCC(=O)N1c1ncc(Cc2ccccc2Cl)s1,48,·,·,·,·,·,·,·
CC(C)c1nc(CN(C)C(=O)N[C@H](C(=O)N[C@@H](Cc2ccccc2)C[C@H](O)[C@H](Cc2ccccc2)NC(=O)OCc2cncs2)C(C)C)cs1,·,1,10,1,16,-9,·,·
CCOC(=O)c1[nH]c(C)c(C(=O)c2cc(F)ccc2F)c1C,3,1,16,-3,59*,60,56*,76*
COc1ccc(CCNC(=O)C2CCC(=O)N(CC3CCCCC3)C2)cc1 (stereo not drawn),7,·,·,·,-17,·,·,·
CCOc1ccccc1NC(=O)c1cc(C(=O)c2cc(Br)ccc2O)coc1=N,0,4,2,0,55*,-5,60*,69*
CCOc1cc(/C=N/NC(=O)Cn2nc([N+](=O)[O-])cc2C)cc(Br)c1OCc1ccccc1C,14,1,7,1,52*,-9,47*,87*
CC(=O)NC(c1cccs1)c1cc(Cl)c2ccccc2c1O (stereo not drawn),·,2,-7,-1,6,36,·,·
CCOC(=O)c1c(CN2CCN(C)CC2)n(-c2ccccc2)c2cc(Br)c(O)cc12,-4,2,-6,0,61*,22,46*,39*
O=C(Nc1ccc(N2CCN(c3ncccc3C(F)(F)F)CC2)nc1)c1cccs1,2,3,17,1,65*,30,35,·
COC(=O)c1ccc(N2CCC(c3cc(-c4ccc(OC)cc4)n[nH]3)CC2)c([N+](=O)[O-])c1,?,5,4,-1,7,7,·,·
S=C(Nc1ccc2c(c1)OCO2)N1CCN(Cc2ccco2)CC1,-7,-1,-6,0,5,-1,·,·
O=C(CSc1nc(C2CC2)nc2ccccc12)N1c2ccccc2Sc2ccccc21,1,2,·,5,6,5,·,·
O=C(N/N=C/C1CC=CCC1)c1ccccc1O (stereo not drawn),-4,0,5,-3,-3,-6,·,·
O=C(COC(=O)/C=C/c1ccc(C(F)(F)F)cc1)NCC1CCCO1 (stereo not drawn),1,2,·,4,-3,-5,·,·
CCCCCCCCCn1ccc(=N)cc1,70,0,116*,-2,91*,7,81*,24
O=C(NCC(c1ccco1)N1CCN(c2ccccc2)CC1)c1ccc2c(c1)OCO2 (stereo not drawn),-6,-1,6,-1,-12,-2,·,·
CC(C)COc1ccc(C(=O)Nc2ccc(NC(=O)c3ccco3)c(Cl)c2)cc1,-1,0,10,-5,60*,·,10,·
O=C(Nc1ccc(Br)cc1Br)C1CC(=O)N(Cc2ccccc2)C1 (stereo not drawn),-15,1,0,-2,19,·,·,·
CCOC(=O)c1ccc(Nc2nc(N)c3cc(OC)c(OC)cc3n2)cc1,7,3,16,8,85*,15,83*,49*
Cc1nc2sc(C(N)=O)c(N)c2c2c1CCCC2,27,2,-7,-1,87*,5,89*,49*
SMILES,Calb FLC,PP5 primary,Beta apoptosis,PP1 counter,Mdm2-MdmX inh,CSC inhib,Mdm2-MdmX conf,FLuc counter
CNNC(=S)Nc1cccc(C(F)(F)F)c1,-8,0,-4,-1,-13,2,·,·
N#CCC(=O)N/N=C/c1cn(Cc2ccccc2C#N)c2ccccc12,19,2,-1,0,23,-9,·,·
O=C(CCCN1C(=O)/C(=C\c2cccs2)SC1=S)Nc1cccnc1,0,0,-7,6,78*,-4,80*,25
CCN1CCN(c2ccc(NC(=O)COc3ccccc3Cl)cc2)CC1,-2,1,-1,-8,24,·,·,·
COc1ccccc1NC(=O)C(C)OC(=O)CCC1CCCCC1 (stereo not drawn),-2,1,-7,0,1,-7,·,·
COc1ccc(NC(=O)c2cc(CC(C)C)nc3ccccc23)cc1,26,1,-4,2,91*,-2,90*,52*
O=C(NCC1CCCO1)C(=Cc1cccc([N+](=O)[O-])c1)C(=O)NCC1CCCO1 (stereo not drawn),-17,2,-23,-7,65*,7,35,45*
C[C@@]12C(=O)Nc3ccc(F)cc3C(=O)N1[C@H]1c3cc(Cl)ccc3OC[C@@H]1[C@@H]2c1ccccc1,·,·,16,·,56*,57,34,·
Cc1ccc2[nH]c(=O)c(CN(Cc3ccco3)S(=O)(=O)c3c(C)ccc4nsnc34)cc2c1,-5,1,0,-1,55*,-16,6,·
Cc1cccnc1NC(=O)C1CC(=O)N(c2ccc3c(c2)OCCO3)C1 (stereo not drawn),1,0,-3,-1,26,·,·,·
Cn1c(N)c(C(=O)COC(=O)c2cc(C(F)(F)F)nc3ccccc23)c(=O)n(Cc2ccccc2)c1=O,·,2,0,4,50*,1,35,·
O=C1CC2(CCN(S(=O)(=O)c3ccccc3F)CC2)Oc2ccccc21,5,-1,-4,-1,-3,-11,·,·
C#CCOCCOCCOCCNc1nc(N2CCN(C(=O)CCCCCCCCCCNC(=O)Cn3cc(CCCCCN)nn3)CC2)nc(N2CCN(C(=O)CCCCCCCCCCNC(=O)[C@@H](CCC(=O)O)n3cc(CCCCCN)nn3)CC2)n1,·,-1,-10,4,10,-6,·,·
CCCCCCN(C(=O)CCl)c1ccccc1,4,0,32,-3,98*,12,92*,22
Cc1ccc(C(C)C)cc1S(=O)(=O)NCc1ccccn1,-2,1,-2,2,0,24,·,·
CC(=O)OCC(=O)C1=CCC2C3CCC4=CC(=O)C=CC4(C)C3(F)C(OC(C)=O)CC12C (stereo not drawn),?,2,-29,2,78*,-9,49*,46*
O=C(Nc1ccc2c(c1)oc1ccccc12)c1ccc2c(c1)OCO2,-6,1,15,1,-36,25,·,·
Cc1ccc(NCc2ccc(O)c3ncccc23)cc1,64*,5,2,4,76*,18,71*,66*
O=C(N/N=C/c1ccc2c(c1)OCO2)c1sc2cc(Cl)ccc2c1Cl,-6,0,30,-5,62*,70,37,50*
